From PubChem BioAssay (Tox21)
Records with an inconclusive call do not appear. The source made the active and inactive calls. Unless noted, calls come from the whole dose curve; as a rule, active = well fitted curve in the direction sought with a large enough effect in the repeat runs; inconclusive = weak or mixed curves; inactive = no such curve, though single readings can be large; an effect the other way counts as inactive or inconclusive.

Experiments:
[1] = biological target: Luciferin 4-monooxygenase (Photinus pyralis) (UniProt P08659); assay: qHTS assay to identify small molecule inhibitors of firefly luciferase (AID 1224835); note: nearly all actives have a fitted effect of over 25% in size; note: potency is the fitted concentration of half-maximal effect
In short: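 Biochemical qHTS: compounds run as interplate titrations against purified firefly enzyme, with D-luciferin and ATP each at its KM concentration. Light output recorded by CCD imaging.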

[2] = qHTS assay to identify small molecule agonists of the constitutive androstane receptor (CAR) signaling pathway - cell viability counter screen (AID 1224836); note: nearly all actives have a fitted effect of over 45% in size; note: potency is the fitted concentration of half-maximal effect
In short: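 23 h treatment, 37 C, 5% CO2. Cell line: HepG2 stably expressing hCAR with a CYP2B6-2.2kb construct. Co-treatment: PK11195, 0.75 uM final. Read-out: CellTiter-Fluor fluorescence intensity.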

[3] = qHTS assay to identify small molecule antagonists of the constitutive androstane receptor (CAR) signaling pathway - cell viability counter screen (AID 1224837); note: nearly all actives have a fitted effect of over 45% in size; note: potency is the fitted concentration of half-maximal effect
In short: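 Using CellTiter-Fluor, viability is scored in HepG2 cells stably carrying hCAR and a 2.2kb CYP2B6 reporter after 23 hr compound exposure across 15 concentrations, with CITCO present at 50 nM.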

[4] = biological target: Nuclear receptor subfamily 1 group I member 3 (Homo sapiens) (UniProt Q14994); assay: qHTS assay to identify small molecule antagonists of the constitutive androstane receptor (CAR) signaling pathway (AID 1224838);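 note: HepG2 cells stably expressing hCAR with CYP2B6 luciferase reporter stimulated by CITCO; nearly all actives have a fitted effect of over 40% in size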; note: potency is the fitted concentration of half-maximal effect
In short: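 Reporter luminescence was quantified after 24 h exposure of hCAR/CYP2B6-2.2kb double-stable HepG2 cells to compounds at 15 concentrations in the presence of 50 nM CITCO final.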

[5] = biological target: Nuclear receptor subfamily 1 group I member 3 (Homo sapiens) (UniProt Q14994); assay: qHTS assay to identify small molecule agonists of the constitutive androstane receptor (CAR) signaling pathway (AID 1224839); note: nearly all actives have a fitted effect of over 15% in size; note: potency is the fitted concentration of half-maximal effect;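 for activation: HepG2 cells stably carrying human CAR and a CYP2B6 luciferase reporter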
In short: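 Compounds tested at 15 concentrations on HepG2 cells stably harbouring hCAR and CYP2B6-2.2kb reporter constructs, co-treated with PK11195 (0.75 uM final), 24 h at 37 C; luminescent reporter signal quantified.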

[6] = qHTS assay to identify small molecule antagonists of the estrogen related receptor signaling pathway with the pleiotropic PPARgamma coactivator (PGC) from Tox21 10K library - cell viability counter screen (AID 1224840; active = well fitted cell-killing curve with a large enough effect in the repeat runs, not every such curve was filed as active; note: nearly all actives have a fitted effect of over 40% in size; note: potency is the fitted concentration of half-maximal effect)
In short: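 Here the PGC/ERR cells serve as a cytotoxicity control: they are exposed to compounds for 17.5 hours at 37 C, and live-cell signal is quantified using CellTiter-Fluor fluorescence.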

[7] = qHTS assay to identify small molecule antagonists of the estrogen related receptor signaling pathway with the pleiotropic PPARgamma coactivator (PGC) from Tox21 10K library (AID 1224841; call rule not given here; note: actives are mostly falling curves and most rising ones were filed inactive; nearly all actives have a fitted effect of over 50% in size; note: potency is the fitted concentration of half-maximal effect)
In short: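 Each well held 2,000 PGC/ERR cells, pre-incubated six hours (37 C, 5% CO2). Test substances in DMSO were added by pin tool and left for 18 h at 37 C before luciferase detection by One-Glo.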

[8] = qHTS assay to identify small molecule agonists of the estrogen related receptor signaling pathway with the pleiotropic PPARgamma coactivator (PGC) from Tox21 10K library (AID 1224842); note: nearly all actives have a fitted effect of over 15% in size
In short: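 PGC/ERR reporter cell line, 2,000 cells per well, incubated 6 h at 37 C before 23 nL compound in DMSO was added. After 18 h at 37 C, One-Glo luminescence read following 30 min at room temperature.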

[9] = biological target: Thyrotropin receptor (Homo sapiens) (UniProt P16473); assay: qHTS assay to identify small molecule agonists of the thyroid stimulating hormone receptor (TSHR) signaling pathway (AID 1224843; calls by dose curve; note: nearly all actives have a fitted effect of over 45% in size)
In short: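 Steps: seed 800 TSHR-HEK293 cells per well; add test compound and hold 30 min at ambient temperature; dispense cAMP-d2 then anti-cAMP cryptate; incubate 1 h at ambient; measure fluorescence intensity.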

[10] = qHTS assay to identify small molecule agonists of the hypoxia (HIF-1) signaling pathway - cell viability counter screen (AID 1224844; calls by dose curve; note: nearly all actives have a fitted effect of over 50% in size; note: potency is the fitted concentration of half-maximal effect)
In short: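 Multiplexed with the HRE beta-lactamase assay, this viability read used CellTiter-Glo luminescence (30 min, RT) on HRE-bla ME-180 cells treated 17 hrs with compounds in 0.5% dialyzed FBS medium.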

[11] = qHTS assay to identify small molecule agonists of H2AX (AID 1224845; active = well fitted activation curve with a large enough effect in the signal ratio in the repeat runs, not every such curve was filed as active; the % refers to the signal ratio; note: potency is the fitted concentration of half-maximal effect)
In short: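 Wild-type CHO-K1 cells, plated overnight, exposed 3hr at 37C to 15 concentrations (0.76% DMSO final). Lysed, then HTRF anti-pH2AX (S139) cryptate and anti-H2AX-d2 antibodies, 24 hr room temperature; 665/620 nm emission read.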

[12] = qHTS assay to identify small molecule agonists of H2AX - cell viability counter screen (AID 1224847; calls by dose curve; note: nearly all actives have a fitted effect of over 30% in size; note: potency is the fitted concentration of half-maximal effect)
In short: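 Compounds tested at 15 concentrations were incubated 3 hr at 37C with wild-type CHO-K1 cells; cellular ATP-based luminescence (CellTiter-Glo) indicated viability.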

[13] = qHTS assay to identify small molecule antagonists of the estrogen related receptor (ERR) signaling pathway from Tox21 library (AID 1224848); note: nearly all actives have a fitted effect of over 50% in size; note: potency is the fitted concentration of half-maximal effect
In short: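 Luminescent reporter read-out (ONE-Glo) from NTP's ERR cell line after 18 h treatment at 37 C with DMSO-dissolved Tox21 compounds; cells pre-plated 6 h beforehand at 2,000 per well.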

[14] = qHTS assay to identify small molecule agonists of the estrogen related receptor (ERR) signaling pathway from Tox21 library (AID 1224849; calls by dose curve; note: nearly all actives have a fitted effect of over 15% in size); conditions: ERR reporter cell line, ONE-Glo luciferase, 18 h; at 92.4 µM (top of the series) unless noted
In short: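 Six hours post-seeding at 37 C/5% CO2, ERR cells receive DMSO-solubilised compounds; after 18 h at 37 C, ONE-Glo reagent is applied and luminescence recorded.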

[15] = qHTS RealTime-Glo MT Cell Viability Assay in HEK293 cells - 32 hour (AID 1224868); note: nearly all actives have a fitted effect of over 50% in size; note: potency is the fitted concentration of half-maximal effect
In short: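 Tox21 10K qHTS, HEK293, 600 cells/well, RealTime-Glo reagent co-dispensed with cells; 5 h preincubation, compound by pintool, 37 C, luminescence at 0–40 h.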

[16] = A CellTox Green Cytotoxicity Assay to monitor cytotoxicity in HEK293 cells - 0 hour (AID 1224869); note: nearly all actives have a fitted effect of over 50% in size; note: potency is the fitted concentration of half-maximal effect
In short: (§1)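 Seeding of HEK293 cells together with cytotoxicity dye preceded a 5 h incubation at 37 C/5% CO2. Test compounds in DMSO were then added and fluorescence monitored across 40 h.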

[17] = A CellTox Green Cytotoxicity Assay to monitor cytotoxicity in HEK293 cells - 40 hour (AID 1224871); note: nearly all actives have a fitted effect of over 45% in size; note: potency is the fitted concentration of half-maximal effect
In short: as §1

[18] = qHTS assay to identify small molecule agonists of the hypoxia (HIF-1) signaling pathway (AID 1224846; active = well fitted activation curve with a large enough effect in the signal ratio in the repeat runs, not every such curve was filed as active; the % refers to the signal ratio)
In short: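 Hypoxia-pathway activation was scored as increased beta-lactamase from an HRE-controlled reporter in ME-180 cells; plated at 2,000 cells per well with 0.5% dialyzed FBS, they were exposed 17 hrs to compounds and then given CCF4-AM.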

[19] = qHTS RealTime-Glo MT Cell Viability Assay in HepG2 cells - 24 hour (AID 1224867); note: nearly all actives have a fitted effect of over 50% in size; note: potency is the fitted concentration of half-maximal effect
In short: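 Cells + NanoLuc/prosubstrate dispensed (600 cells/well) → 5 h at 37 C/5% CO2 → compounds in DMSO transferred → 40 h incubation at 37 C, luminescence read at 0, 8, 16, 24, 32, 40 h.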

[20] = qHTS RealTime-Glo MT Cell Viability Assay in HepG2 cells - 40 hour (AID 1224870); note: nearly all actives have a fitted effect of over 50% in size; note: potency is the fitted concentration of half-maximal effect
In short: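 HepG2 cells (600/well) mixed with RealTime-Glo MT reagent, settled 5 h at 37 C/5% CO2 before compound addition. Nonlytic NanoLuc luminescence from viable-cell prosubstrate reduction read repeatedly during 40 h treatment at 37 C.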
% is set by controls: 0 for no effect and ±100 for the full control effect.

Sequence of Thyrotropin receptor (Homo sapiens) (P16473 whole entry, looked up): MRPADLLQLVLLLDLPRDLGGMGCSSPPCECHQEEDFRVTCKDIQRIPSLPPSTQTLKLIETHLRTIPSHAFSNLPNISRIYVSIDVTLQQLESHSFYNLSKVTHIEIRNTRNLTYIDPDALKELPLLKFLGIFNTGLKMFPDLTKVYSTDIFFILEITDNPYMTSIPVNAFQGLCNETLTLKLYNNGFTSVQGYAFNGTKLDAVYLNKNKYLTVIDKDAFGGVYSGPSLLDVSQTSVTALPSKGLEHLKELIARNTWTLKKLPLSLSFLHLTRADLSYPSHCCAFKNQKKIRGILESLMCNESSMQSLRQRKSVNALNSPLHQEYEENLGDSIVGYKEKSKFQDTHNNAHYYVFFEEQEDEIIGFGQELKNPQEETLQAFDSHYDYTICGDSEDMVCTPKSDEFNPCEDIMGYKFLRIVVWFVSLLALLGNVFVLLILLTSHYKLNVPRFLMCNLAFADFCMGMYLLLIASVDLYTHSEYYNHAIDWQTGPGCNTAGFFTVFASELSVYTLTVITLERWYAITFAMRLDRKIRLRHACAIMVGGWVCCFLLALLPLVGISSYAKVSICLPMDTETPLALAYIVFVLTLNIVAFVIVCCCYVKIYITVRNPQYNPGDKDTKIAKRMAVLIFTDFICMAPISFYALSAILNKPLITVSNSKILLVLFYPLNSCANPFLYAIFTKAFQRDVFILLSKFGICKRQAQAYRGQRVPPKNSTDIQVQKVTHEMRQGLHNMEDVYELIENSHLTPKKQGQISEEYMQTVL
Sequence of Luciferin 4-monooxygenase (Photinus pyralis) (P08659 whole entry, looked up): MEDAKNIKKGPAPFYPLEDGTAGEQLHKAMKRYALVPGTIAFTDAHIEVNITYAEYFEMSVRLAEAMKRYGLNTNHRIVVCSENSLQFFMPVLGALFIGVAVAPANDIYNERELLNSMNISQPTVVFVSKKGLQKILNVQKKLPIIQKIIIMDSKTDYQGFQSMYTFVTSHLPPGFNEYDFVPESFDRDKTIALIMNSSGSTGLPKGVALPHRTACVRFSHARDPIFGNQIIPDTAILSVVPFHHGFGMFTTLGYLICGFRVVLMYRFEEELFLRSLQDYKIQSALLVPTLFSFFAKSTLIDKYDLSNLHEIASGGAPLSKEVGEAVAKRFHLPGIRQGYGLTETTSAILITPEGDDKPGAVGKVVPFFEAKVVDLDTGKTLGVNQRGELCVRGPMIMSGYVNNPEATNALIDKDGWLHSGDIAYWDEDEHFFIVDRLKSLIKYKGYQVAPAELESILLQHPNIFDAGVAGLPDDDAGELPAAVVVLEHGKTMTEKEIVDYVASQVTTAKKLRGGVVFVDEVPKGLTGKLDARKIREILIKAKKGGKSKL
Sequence of Nuclear receptor subfamily 1 group I member 3 (Homo sapiens) (Q14994 whole entry, looked up): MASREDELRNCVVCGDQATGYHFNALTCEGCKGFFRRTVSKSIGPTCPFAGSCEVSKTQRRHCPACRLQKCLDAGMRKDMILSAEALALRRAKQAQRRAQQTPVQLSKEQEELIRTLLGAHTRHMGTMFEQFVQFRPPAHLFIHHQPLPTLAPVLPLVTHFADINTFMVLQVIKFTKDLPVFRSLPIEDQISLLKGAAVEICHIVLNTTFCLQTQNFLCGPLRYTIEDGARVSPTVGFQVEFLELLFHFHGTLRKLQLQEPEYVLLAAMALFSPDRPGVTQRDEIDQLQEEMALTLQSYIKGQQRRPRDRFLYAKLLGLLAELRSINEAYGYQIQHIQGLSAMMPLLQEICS

COc1cc(C=O)cc2c1[C@H](COC(N)=O)[C@]1(OC(C)=O)ON2C[C@H]2[C@@H]1N2C(C)=O
inactive: Potency [1] | Potency [5] | Potency [6] | Potency [8] | Potency [9] | Potency [12] | activity change, positive = activation [14] -41% | Potency [16] | Potency [17]
active: Potency [2] 0.611 µM | Potency [3] 0.433 µM | Potency [4] 0.0486 µM | Potency [7] 1.93 µM | Potency [10] 3.89 µM | Potency [11] 63.5 µM | Potency [13] 0.273 µM | Potency [15] 0.0549 µM

CC(C)(C)c1cc([N+](=O)[O-])cc(C(C)(C)C)c1O
active: Potency [2] 19.3 µM | Potency [3] 21.7 µM | Potency [4] 27.3 µM | Potency [5] 5.45 µM | Potency [6] 13.7 µM | Potency [7] 2.73 µM | Potency [12] 50.5 µM | Potency [13] 2.73 µM | Potency [15] 6.92 µM
inactive: Potency [1] | Potency [8] | Potency [9] | Potency [10] | Potency [11] | outcome [18] | activity change, positive = activation [14] -56.9% | Potency [19] | Potency [16] | Potency [20]

CCC(C)(C)C(=O)OC1=C(c2ccc(Cl)cc2Cl)C(=O)OC12CCCCC2
active: Potency [1] 31.7 µM | Potency [10] 49 µM
inactive: Potency [2] | Potency [3] | Potency [4] | Potency [5] | Potency [6] | Potency [7] | Potency [9] | Potency [11] | Potency [12] | Potency [13] | Potency [19] | Potency [15] | Potency [16] | Potency [20] | Potency [17]

COC12CC[C@@]3(C[C@@H]1C(C)(O)C(C)(C)C)[C@H]1Cc4ccc(O)c5c4[C@@]3(CCN1CC1CC1)[C@H]2O5 (some centres not stated)
inactive: Potency [1] | Potency [5] | Potency [8] | Potency [9] | activity change, positive = activation [14] -68% | Potency [16]
active: Potency [2] 43 µM | Potency [3] 54.1 µM | Potency [4] 48.2 µM | Potency [6] 43 µM | Potency [7] 60.7 µM | Potency [10] 34.4 µM | Potency [11] 56.3 µM | Potency [12] 28.2 µM | Potency [13] 27.1 µM | Potency [19] 43.4 µM | Potency [15] 24.4 µM | Potency [20] 48.6 µM | Potency [17] 24.4 µM

Oc1cccc(-c2ccccc2)c1
inactive: Potency [2] | Potency [3] | Potency [4] | Potency [6] | Potency [7] | Potency [8] | Potency [9] | Potency [10] | Potency [11] | outcome [18] | Potency [13] | Potency [19] | Potency [16] | Potency [17]
active: Potency [1] 35.6 µM | Potency [5] 54.5 µM

CC(C)[C@H](C(=O)OC(C#N)c1cccc(Oc2ccccc2)c1)c1ccc(OC(F)F)cc1 (some centres not stated)
inactive: Potency [1] | Potency [2] | Potency [3] | Potency [4] | Potency [5] | Potency [6] | Potency [8] | Potency [9] | Potency [10] | Potency [11] | activity change, positive = activation [14] -19.1% | Potency [19] | Potency [15] | Potency [16] | Potency [20]
active: Potency [13] 15.4 µM

O=S(=O)(c1ccc(Cl)cc1)c1ccc(Cl)cc1
inactive: Potency [1] | Potency [2] | Potency [3] | Potency [4] | Potency [6] | Potency [8] | Potency [10] | activity change, positive = activation [14] -35.9% | Potency [19] | Potency [16]
active: Potency [5] 49.2 µM | Potency [12] 57.3 µM | Potency [13] 13.9 µM

CC(C)Oc1cccc(NC(=O)c2ccccc2C(F)(F)F)c1
active: Potency [5] 61.1 µM | Potency [13] 24.3 µM | Potency [15] 24.5 µM | Potency [16] 43.6 µM | Potency [17] 61.6 µM
inactive: Potency [1] | Potency [2] | Potency [3] | Potency [4] | Potency [6] | Potency [8] | Potency [11] | activity change, positive = activation [14] -38.3% | Potency [19] | Potency [20]

BrCBr
inactive: Potency [1] | Potency [2] | Potency [3] | Potency [4] | Potency [5] | Potency [6] | Potency [9] | Potency [10] | Potency [11] | outcome [18] | Potency [12] | Potency [19] | Potency [15] | Potency [16] | Potency [20] | Potency [17]

N#CNC#N
inactive: Potency [1] | Potency [2] | Potency [3] | Potency [4] | Potency [5] | Potency [6] | Potency [9] | Potency [10] | Potency [11] | outcome [18] | Potency [12] | Potency [19] | Potency [15] | Potency [16] | Potency [17]

N#Cc1ccccc1N
inactive: Potency [1] | Potency [2] | Potency [3] | Potency [4] | Potency [5] | Potency [6] | Potency [8] | Potency [9] | Potency [10] | Potency [11] | outcome [18] | Potency [12] | activity change, positive = activation [14] -12.6% | Potency [19] | Potency [15] | Potency [16] | Potency [20] | Potency [17]

COc1ccc(OC)c(CC(C)N)c1 (configuration not stated)
inactive: Potency [1] | Potency [2] | Potency [3] | Potency [4] | Potency [5] | Potency [6] | Potency [9] | Potency [10] | Potency [11] | outcome [18] | Potency [12] | Potency [19] | Potency [15] | Potency [16] | Potency [20] | Potency [17]
